Measurements from article PMC5540273 (PLoS ONE, 2017).

Tests used:
Settings in all cases: concentration: 1 μM, replicates: in singlicate; n = 1
ACVR2A = test system: ACVR2A
ACVR2B = test system: ACVR2B
ACVRL1 = test system: ACVRL1
ADCK3 = test system: T1, ADCK3
T1 construct: gene CABC1

ADCK4 = test system: ADCK4
AKT1 = test system: AKT1
AKT2 = test system: AKT2
AKT3 = test system: AKT3
ALK = test system: ALK
AMPK-alpha1 = test system: T2, AMPK-alpha1
T2 construct: gene PRKAA1

AMPK-alpha2 = test system: T3, AMPK-alpha2
T3 construct: gene PRKAA2

ANKK1 = test system: ANKK1
ARK5 = test system: T4, ARK5
T4 construct: gene NUAK1

ASK1 = test system: T5, ASK1
T5 construct: gene MAP3K5

ASK2 = test system: T6, ASK2
T6 construct: gene MAP3K6

AURKA = test system: AURKA
AURKB = test system: AURKB
AURKC = test system: AURKC
AXL = test system: AXL
BIKE = test system: T7, BIKE
T7 construct: gene BMP2K
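Note: KINOMEscan kinase panel screen.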

Compound	%Inh (ACVR2A) [%]	%Inh (ACVR2B) [%]	%Inh (ACVRL1) [%]	%Inh (ADCK3) [%]	%Inh (ADCK4) [%]	%Inh (AKT1) [%]	%Inh (AKT2) [%]	%Inh (AKT3) [%]	%Inh (ALK) [%]	%Inh (AMPK-alpha1) [%]	%Inh (AMPK-alpha2) [%]	%Inh (ANKK1) [%]	%Inh (ARK5) [%]	%Inh (ASK1) [%]	%Inh (ASK2) [%]	%Inh (AURKA) [%]	%Inh (AURKB) [%]	%Inh (AURKC) [%]	%Inh (AXL) [%]	%Inh (BIKE) [%]
CC(=O)Nc1ccc(COc2ccc(Nc3ccnc4cc(-c5ccccn5)ccc34)cc2)cc1.Cl [GW440148]	0	59	3	18	26	0	15	0	6	0	11	8	18	10	0	14	67	46	1	8
COc1ccc(S(=O)(=O)NC2CCN(c3cc(C)nc(Nc4cccc(C#N)c4)n3)CC2)cc1.O=C(O)C(F)(F)F [GSK1653539]	0	0	0	20	35	0	0	0	5	0	0	14	8	0	0	2	7	0	0	5
N#Cc1ccc(-c2cc(-c3c[nH]nc3-c3ccccn3)ccn2)cc1 [GW693028]	0	40	0	0	20	0	0	0	25	0	49	0	27	0	0	0	32	0	0	11
Cc1cccc(Cn2ccn3c(=O)cc(N4CCOCC4)nc23)c1 [GSK2297542]	0	4	6	27	44	0	4	0	36	1	12	19	12	0	6	15	0	18	5	15
Cn1ccc2ncnc(Oc3ccc(NC(=O)Nc4ccncc4)c(Cl)c3)c21	0	0	4	0	0	9	14	0	0	0	5	0	14	0	0	0	3	0	0	0
CN1c2ccc(NCc3ccc(F)cc3)cc2-c2c(cnn2C)S1(=O)=O	0	0	7	10	0	4	7	0	13	0	0	0	0	0	0	0	14	0	0	0
COc1ccc(Nc2nccc(N3CCC(NC(=O)Nc4cc(C)ccc4C)C3)n2)cc1 (centres unmarked) [GSK1379741]	0	0	0	0	32	0	10	0	25	0	0	0	11	12	0	15	37	46	0	0
CN1c2ccc(CNc3ccc(F)cc3)cc2-c2c(cnn2C)S1(=O)=O	1	0	0	2	5	0	0	0	8	0	13	0	6	0	3	0	21	0	11	0
Cc1nnc(-c2ccc(C)c(-c3ccc(C(=O)Nc4ccc(NS(C)(=O)=O)cc4)cc3)c2)o1 [GW702865]	0	0	0	20	14	0	12	0	6	17	1	14	0	0	0	30	8	3	1	7
COc1cc2c(cc1OCCN1CCN(C)CC1)ncc1c3ccc(C#N)cc3[nH]c21	10	0	0	0	3	0	18	0	0	10	0	54	22	0	0	0	70	33	26	100
